Rows were chosen to be rich in hits. Some 3.9% of all compounds tested hit in one or more screens of this group.
NTMT1 inhibitor – Primary qHTS for Inhibitors of N-terminal methyltransferase 1 (NTMT1): MTaseGlo Assay; NTMT1 MTase-Glo SAH luminescence, purified enzyme; N-terminal Xaa-Pro-Lys N-methyltransferase 1 (Homo sapiens), Q9BV86; Potency, µM (highest dose often 114 µM), for inactives: at the highest dose activity change, negative = inhibition, hits mostly inhibitors; 2.5% of 59,000 active; AID 1645870, 2021;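 note: potency is the fitted concentration of half-maximal effect; plate controls were DMSO vehicle for no effect and no enzyme for full effect; nearly all actives have a fitted effect of over 65% in size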
Target sequence (Q9BV86 whole entry, looked up): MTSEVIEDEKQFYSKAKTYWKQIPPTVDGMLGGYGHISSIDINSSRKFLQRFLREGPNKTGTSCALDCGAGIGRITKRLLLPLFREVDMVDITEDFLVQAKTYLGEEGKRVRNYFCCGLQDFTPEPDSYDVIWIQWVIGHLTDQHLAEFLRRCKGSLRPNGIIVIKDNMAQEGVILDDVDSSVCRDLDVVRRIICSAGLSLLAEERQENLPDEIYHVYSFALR
DRV1 agonist – qHTS for Agonists of Human Resolvin D1 Receptor DRV1; activation, % at 76.9 µM; 2.5% of 48,000 active; CHO-K1 GPR32 beta-arrestin PathHunter luminescence, 90 min; zero percent set by DMSO-only wells; Probable G-protein coupled receptor 32 (Homo sapiens), O75388; AID 1346428, 2018;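 active = activation of at least 60% and not above a set upper limit, about 1 call in 100 departs from these limits; inconclusive = activation of 40% to 60%, or above that upper limit; inactive = activation under 40%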; note: 0% is about no effect
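Agonism was scored as beta-arrestin recruitment to ProLink-fused GPR32 in stably transfected CHO-K1 cells, giving a chemiluminescent beta-Gal signal; compounds were incubated 90 min at 37 °C.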
FH mod – Identification of activators of human fumarate hydratase by quantitative high-throughput screening | Fumarate hydratase, mitochondrial (Homo sapiens), P07954 | 0.22% of 54,000 active | Potency, µM (titrated, usually from 79.9 µM), inactives show at the top dose activity change, negative = inhibition, most hits filed as inhibitors | FH coupled MDH/diaphorase resazurin fluorescence, 15 min; note: potency is the fitted concentration of half-maximal effect; % is set by controls: 0 for no effect and ±100 for the full control effect; the screen sought activators but most active calls are inhibition curves; nearly all actives have a fitted effect of over 45% in size
Target sequence (P07954 whole entry, looked up): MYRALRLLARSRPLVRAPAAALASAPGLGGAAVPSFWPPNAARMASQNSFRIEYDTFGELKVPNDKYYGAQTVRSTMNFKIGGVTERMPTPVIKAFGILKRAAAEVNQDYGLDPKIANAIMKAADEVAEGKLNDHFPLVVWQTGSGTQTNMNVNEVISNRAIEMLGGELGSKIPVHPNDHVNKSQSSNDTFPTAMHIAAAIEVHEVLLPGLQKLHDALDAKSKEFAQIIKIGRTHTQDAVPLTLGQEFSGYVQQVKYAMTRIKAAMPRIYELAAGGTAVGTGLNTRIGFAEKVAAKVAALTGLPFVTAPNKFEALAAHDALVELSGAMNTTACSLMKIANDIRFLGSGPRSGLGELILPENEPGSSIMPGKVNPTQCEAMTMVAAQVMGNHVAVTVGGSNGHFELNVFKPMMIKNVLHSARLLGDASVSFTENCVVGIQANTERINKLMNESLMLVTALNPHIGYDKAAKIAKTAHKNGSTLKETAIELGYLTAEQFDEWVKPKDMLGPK
SKOV3 invasion – Primary qHTS assay for Inhibitors of ovarian cancer metastasis using an organotypic tumor microenvironment (TME) model. AID 1963576, 2024. SKOV3ip1-GFP adhesion/invasion on 3D omental model, fluorescence. 0.1% of 46,000 active. Potency, µM (highest dose often 45.8 µM), without a hit: at the highest dose activity change, negative = inhibition, actives largely listed as inhibitors;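 note: potency is the fitted concentration of half-maximal effect; plate controls were DMSO wells for no effect and tomatine positive control wells for full effect; nearly all actives have a fitted effect of over 65% in size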
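Adhesion/invasion was scored as fixed GFP-labeled SKOV3ip1 cell counts (488/509 nm), normalized to DMSO and tomatine controls. Cancer cells in serum-free medium, with four compound doses (0.36-46 umol/L), sat 2 hr at RT then 16 hr at 37 C on a 48 hr fibroblast/mesothelial/ECM culture.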
An asterisk follows results filed as active; i = inactive; ? = inconclusive; · = not tested or not shown; ! = a repeat was not active; [ ] = dose if it differs, or a comment. Unless noted, calls come from the whole dose curve; as a rule, active = well fitted curve in the direction sought with a large enough effect; inconclusive = small, poorly fitted or top-dose-only effect, or another doubt; inactive = no such curve, though single readings can be large; an effect the other way counts as inactive or inconclusive.

SMILES | NTMT1 inhibitor | DRV1 agonist | FH mod | SKOV3 invasion
C=C1Cc2c(Cl)cc3[nH]c4c5c3c2[C@@]2(O)[C@@H]1C[C@@H]2C(C)(C)O[C@H]5C1CC[C@@]2(O)[C@@]35O[C@@H]3[C@H]3OC(C)(C)[C@H]3O[C@H]5CC[C@]2(C)[C@@]41C (some centres not stated) | -13.7%[12.6 µM] | · | 1.7%[20.6 µM] | ·
CCCCCN1CCC(C(=O)Nc2ccc([S+](=O)([O-])Nc3nccs3)cc2)CC1 | 4.4%[57.5 µM] | · | · | ·
N=c1n(CCN2CCCCC2)c2ccccc2n1CC(O)COc1ccc(Cl)cc1Cl (configuration not stated) | ? | 69.6* | -7.6% | ?
COc1cccc(-c2nc3cc(NC(=O)c4ccc(C)c([N+](=O)[O-])c4)ccc3o2)c1 | 79.4µM* | · | · | ·
O=S(=O)(Nc1nc2n(n1)C(c1ccc(F)cc1)C=C(c1ccccc1)N2)c1ccccc1 (configuration not stated) | -22.4% | 96.0* | -5.7% | 6.9%
COC1CC(O[C@H]2CC[C@]3(C)C4CC[C@]5(C)C(C6=CC(=O)OC6)=CCC56OC46CC[C@@H]3C2)OC(C)C1O[C@@H]1O[C@H](CO[C@@H]2O[C@H](CO)[C@@H](O)[C@H](O)[C@H]2O)[C@@H](O)[C@H](O)[C@H]1O (some centres not stated) | 1.5%[12.6 µM] | · | 13.1%[20.6 µM] | ·
COc1ccc(N2CC(NC(=O)C3CCCCC3)CC2=O)cc1 (configuration not stated) | 8.5% | -1.8 | 2.4% | i
O=C(CC1(O)C(=O)N(CCc2ccccc2)c2ccc(Br)cc21)c1ccccc1 (configuration not stated) | 3.6% | 60.3* | -21.9% | -1.2%
CCOc1ccc(S(=O)(=O)N2CCC(n3c(C)nc4cccnc43)CC2)cc1 | -7.5% | 75.6* | -11.8% | 9.2%
Cc1ccc(Cl)cc1NC(=O)CSc1nc(C)c(C)c(C)c1C#N | 10.3% | 115.2* | -1.0% | i
COc1ccccc1N(CC(=O)NCCSCc1cccc(Cl)c1)S(C)(=O)=O | -1.6% | 87.7* | -11.0% | -14.1%
Cc1ccc(-c2ncccn2)c(C(=O)N2C[C@H](COc3ccc(F)cn3)CC[C@H]2C)c1 | -11.5%[57.5 µM] | · | -1.4% | ·
Cc1csc(CNc2ncnc3ccc(-c4ccc5c(c4)OCO5)cc23)n1 | -27.4% | · | · | ·
CCc1ccc(-c2nc3cc(NC(=O)c4cc5ccccc5cc4OC)ccc3o2)cc1 | 4.7% | 21.8 | -4.2% | -24.9%
O=C(CCCCCCC(=O)Nc1ccc(C2OC(CSc3nc(-c4ccccc4)c(-c4ccccc4)o3)CC(c3ccc(CO)cc3)O2)cc1)NO (configuration not stated) | -3.7%[57.5 µM] | · | -10.4% | ·
COc1cc2c(Nc3ccc(Cl)c(Cl)c3F)ncnc2cc1OCC1C[C@@H]2CN(C)C[C@H]2C1 | 24.1µM* | · | 5.4%[53.3 µM] | -26.0%
O=C(c1ccccc1)N1CCN(c2nc(-c3ccc(Br)cc3)cs2)CC1 | 12.3% | · | · | ·
Cc1ccc2ccc3cc(C(=O)N4CCN(c5ccccc5F)CC4)nc3c2[nH]1 | -1.0% | -1.0 | -9.2% | -18.0%
COc1cc2ncnc(Nc3cccc(Br)c3)c2cc1OC | 15.8µM* | · | -24.2% | -17.3%
C=Cc1c(C)c2cc3[nH]c(cc4nc(cc5nc(cc1[nH]2)C(C)=C5CCC(=O)O)C(CCC(=O)O)=C4C)c(C)c3C=C | 25.1µM* | -10.3 | ? | ·
O=C(O)c1ccc2cc(-c3ccc(O)c(C45CC6CC(CC(C6)C4)C5)c3)ccc2c1 | 50.1µM*! | · | -15.6%[53.3 µM] | 5.5%
Cc1c(F)cc2c(=O)c(C(=O)O)cn3c2c1CCC3C (configuration not stated) | -5.1%[57.5 µM] | -12.3 | 5.4%[53.3 µM] | ·
CC(=O)Nc1c(C(=O)Nc2cccc(C)c2)nnn1-c1ccc(C)cc1 | 2.7% | 119.4* | -22.2% | i
Cc1ccc(C)c(NS(=O)(=O)c2ccc3c4c(cccc24)C(=O)N3)c1 | 44.7µM* | 11.2 | ? | i
Cc1nn(Cc2ccc(Cl)cc2)c(C)c1NC(=O)c1noc2c1CCc1ccccc1-2 | · | 107.2* | · | -1.0%
SMILES | NTMT1 inhibitor | DRV1 agonist | FH mod | SKOV3 invasion
Cc1nnc(-c2cnn(C)c2)n1CCCn1ccnc1 | 1.8%[57.5 µM] | · | · | ·
Cc1ccc(-n2c(=O)ccc(=O)n2CC(=O)NCCc2ccccc2)cc1 | 4.8%[57.5 µM] | · | · | ·
Cc1ccc(NC(=O)/C(C#N)=C\c2ccc(-c3ccc(Cl)cc3)o2)c(C)c1 | 5.6% | -5.5 | 9.7% | -6.0%
[O-][n+]1ccccc1SSc1cccc[n+]1[O-] | 5.01µM* | 3.7 | -6.8%[20.6 µM] | ·
Cc1ccn2c(Nc3ccc4c(c3)OCCO4)c(-c3cccs3)nc2c1 | 12.6µM* | -2.2 | -14.3% | -16.6%
CCO[C@@H]1OC(=O)C[C@@H]1NC(=O)[C@@H]1CCCN1C(=O)[C@@H](NC(=O)c1ccc(N)c(Cl)c1)C(C)(C)C | 8.6% | · | 2.8% | ·
CCCCOc1ccc(CC/C=C2\SC(=O)N(CCN)C2=O)cc1 | 50.1µM* | · | 3.2% | ·
O=S(=O)(Nc1nccs1)c1ccc(Nc2nc(-c3ccccc3)cs2)cc1 | 3.3%[57.5 µM] | · | · | ·
COc1ccc2c(C)c(CCC(=O)NCCc3ccc(OC)c(OC)c3)c(=O)oc2c1 | · | 68.2* | · | -9.7%
O=C(NCCc1ccccc1)c1ccc2c(c1)N(Cc1ccc(F)cc1Cl)C(=O)CS2 | 4.5% | 107.8* | 2.9% | i
Cc1ccc(C(=O)CC2(O)C(=O)N(CCc3ccccc3)c3ccc(Cl)cc32)cc1 (configuration not stated) | 4.5% | 16.2 | ? | i
CCc1ccc(NC(=O)COC(=O)CCCC2=NS(=O)(=O)c3ccccc3N2)cc1 | -11.7% | 64.2* | -1.4% | i
Cc1cccc(NC(=O)CSc2nc3ccc(NC(=O)COc4ccccc4F)cc3s2)c1 | 15.7% | -3.9 | -10.0% | -7.0%
COCCCNC(=O)c1ccc(-c2nc(CS(=O)(=O)c3ccc(C)cc3)c(C)o2)cc1 | · | 7.3 | · | 14.3%
COC(=O)c1ccc(NC(=O)CN(CCc2ccccc2)S(=O)(=O)c2ccc(OC)cc2)cc1 | ? | -26.8 | -9.4% | 3.2%
CCOC(=O)/C=C(C)/C=C/C=C(C)/C=C/c1c(C)cc(OC)c(C)c1C | 10.2%[57.5 µM] | 30.2 | -6.2%[53.3 µM] | ·
CCCCNC(=O)c1ccc(-c2nc(CN3CCc4ccccc43)c(C)o2)cc1 | 14.0% | -6.5 | -5.0% | i
NS(=O)(=O)c1ccc(Cc2c(-c3cccc(-c4ccccc4)c3)nn(-c3nc(C(=O)O)cs3)c2C2CC2)cc1 | 25.1µM* | · | · | ·
Cc1cc(C(=O)Cn2cc(C#N)ccc2=O)c(C)n1Cc1ccccc1 | -5.8%[57.5 µM] | · | 4.4% | ·
Cc1cccc(OCC(=O)Nc2ccc3oc(-c4ccccc4F)nc3c2)c1 | 17.3% | 120.6* | 3.0% | -5.6%

Screening data as filed in PubChem BioAssay.
